# GALK inhibitor = galactokinase (human) inhibition; P51570; Purified GALK, Kinase-Glo residual ATP luminescence; Potency, µM (doses to about 57.5 µM), for inactives: top-dose activity change, negative = inhibition, usual class: inhibitors; 0.007% of 270,000 active; further: potency means the concentration at half of the fitted maximal effect
#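 Kinase-Glo Plus luminescence measured ATP left after a 1 h room-temperature reaction. The reaction used 5 nM GALK, 100 uM galactose and 35 uM ATP at pH 8.0 (20 mM HEPES, 5 mM MgCl2, 60 mM NaCl, 1 mM DTT, 0.01% BSA).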
# RORg inh = ROR gamma (mouse) transcription inhibition; P51450; Drosophila S2 Gal4-RORgamma UAS-luciferase reporter, 20 h; Potency, µM (doses to about 53.6 µM), for the others: top-dose activity change, negative = inhibition, hits mostly inhibitors; 5.4% of 310,000 active; AID 2551; further: potency means the concentration at half of the fitted maximal effect; nearly all actives have a fitted effect of over 60% in size
# Target sequence (P51450 whole entry, looked up, the tested form may be a part): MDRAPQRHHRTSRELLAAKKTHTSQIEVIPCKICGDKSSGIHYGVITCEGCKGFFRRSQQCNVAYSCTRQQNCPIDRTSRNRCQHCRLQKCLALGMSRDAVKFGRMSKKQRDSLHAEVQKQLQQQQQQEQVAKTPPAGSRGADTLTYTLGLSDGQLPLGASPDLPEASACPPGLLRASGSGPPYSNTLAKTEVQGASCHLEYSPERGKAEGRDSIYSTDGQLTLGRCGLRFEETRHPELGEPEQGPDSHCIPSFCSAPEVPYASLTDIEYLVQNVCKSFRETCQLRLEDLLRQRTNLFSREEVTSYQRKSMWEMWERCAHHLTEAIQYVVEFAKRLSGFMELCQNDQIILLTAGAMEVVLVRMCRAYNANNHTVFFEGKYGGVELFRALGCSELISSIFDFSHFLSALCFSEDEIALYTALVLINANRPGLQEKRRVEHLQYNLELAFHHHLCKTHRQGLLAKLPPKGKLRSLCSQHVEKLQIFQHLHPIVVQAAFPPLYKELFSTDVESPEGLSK
#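 Stably transfected Drosophila Schneider cells are the test system, with ROR gamma fused to Gal4 and luciferase under UAS control; luminescence is read after 20 hr of 700 uM copper sulfate induction at ambient temperature.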
# VP16 counter = inhibits Gal4-VP16 luciferase reporter, ROR gamma counter-screen; Drosophila S2 Gal4-VP16 UAS-luciferase, luminescence, 20 h; Potency, µM (titrated, usually from 53.6 µM), for inactives: top-dose activity, negative = inhibition, actives largely listed as inhibitors; 3.5% of 310,000 active;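 further: Gal4-VP16 expression switched on by copper sulfate through the metallothionein promoter; potency means the concentration at half of the fitted maximal effect; nearly all actives have a fitted effect of over 50% in size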
# Coupling enz = inhibits coupling enzyme system, counter-screen for aldolase hits | coupling enzyme system counterscreen, AmpLite Red fluorescence | activity change, negative = inhibition, % at 58.2 µM, hits read low | 0.67% of 290,000 active | AID 2472; in the data active means activity change below about -30%
#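 Fluorescence at 525 nm excitation and 598 nm emission measured inhibition of the coupled detection system without aldolase. Compounds (at 57.5 uM final) were preincubated 10 min at room temperature with coupling enzyme reagent before a 20 min substrate/AmpLite Red step.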
# rTrxR1 inhibitor = inhibitors of rat thioredoxin reductase 1; AID 588453; Potency, µM (titrated, usually from 114 µM), inactives show at the highest dose activity change, negative = inhibition, usual class: inhibitors; O89049; recombinant rTrxR1, NADPH fluorescence consumption, selenite substrate; 1% of 390,000 active; further: potency means the concentration at half of the fitted maximal effect; nearly all actives have a fitted effect of over 65% in size
#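 Rat TrxR1 (90 nM in the dispensed reagent) was pre-reduced with 400 uM NADPH for 5 min at room temperature, then incubated with compound for 15 min. After 400 uM selenite was added, NADPH fluorescence (Ex 340/Em 450 nm) was followed for 8 min.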
# TrxR1 substrate = is turned over as a substrate by rat TrxR1 | O89049 | purified TrxR1 substrate turnover, NADPH consumption readout | Potency, µM (doses to about 114 µM), for the others: at the highest dose activity change, negative = substrate turnover | 0.01% of 390,000 active | AID 588456; further: potency means the concentration at half of the fitted maximal effect; nearly all actives have a fitted effect of over 50% in size
#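 Rat TrxR1, dispensed at 90 nM, was prereduced with 400 uM NADPH (final) for 5 min at ~22 deg C, then incubated with compound 15 min before 400 uM selenite. A first-read NADPH fluorescence drop versus no-compound background flagged substrates.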
# Active calls of the source: *; ? = inconclusive; . = no result shown; [ ] = remark or other dose. In the library only some 5.9% were active in any assay of this set; here they are far more common. Unless noted, the call rests on the fitted dose curve; in most records, active means well fitted curve in the direction sought with a large enough effect; inconclusive means small, poorly fitted or top-dose-only effect, or another doubt; inactive means no such curve, though single readings can be large; an effect the other way counts as inactive or inconclusive. On the % scale 0 is the no-effect control and ±100 the full control effect.
SMILES,GALK inhibitor,RORg inh,VP16 counter,Coupling enz,rTrxR1 inhibitor,TrxR1 substrate
O=C(NC1CC(=O)N(c2ccc(F)cc2)C1)c1ccc(S(=O)(=O)N2CCCCC2)cc1 (stereo not given),.,.,.,.,18%[57.1 µM],-1%[57.1 µM]
Cc1cc(C)nc(NC(=S)NC(=O)c2ccccc2F)n1,.,.,.,.,10%,2%[57.1 µM]
Cc1nnc(SCC(=O)Nc2ncc3c(n2)CC(c2ccccc2)CC3=O)s1 (stereo not given),-3%,0%,15%,1,-5%,-3%
COc1cc(NC(=S)NCCC(c2ccccc2)c2ccccc2)cc(OC)c1,.,4.5µM*,8.9µM*,2,11%,-1%
O=C(N/N=C\C=C\c1ccc2c(c1)OCO2)c1ccc(F)cc1,-1%,2.2µM*,5.6µM*,-2,4%,1%
Cc1ccc(S(N)(=O)=O)c(C)c1-n1cnnn1,5%,12%,7%,3,14%[57.1 µM],8%[57.1 µM]
CCOC(=O)CCN1C(=O)[C@@H]2[C@H]3C(=CC[C@H]2C1=O)C(=O)[C@H]1O[C@H]1[C@H]3O,.,2.2µM*,-84%[10 µM],-1,.,.
CCOc1ccc(C(=O)CC(C(=O)O)N2CCCCC2)cc1 (stereo not given),.,.,.,.,14µM*,-10%
FC(F)(F)c1ccc(Cl)c(NC(=S)N/N=C/c2ccccc2Cl)c1,0%,2.2µM*,?,0,23%,1%
O=C(CNS(=O)(=O)c1cccc(C(F)(F)F)c1)NC1CCCCCC1,.,.,.,.,11%,-5%
O=C(Nc1c(Cl)ccc2nsnc12)c1ccco1,6%,1%,-7%[10 µM],1,18%,-3%
COc1cccc(CNC(=O)Cn2cc3c(n2)-c2c(oc(C(=O)N4CCCC4)c2C)CC3)c1,.,.,.,.,5%,3%
Cc1cc(=O)oc2cc(OCC(=O)N/N=C/c3ccccc3O)ccc12,2%,2.2µM*,-19%,0,29%,12%
CC(C)(C)c1nnc(NC(=O)Cc2ccccc2[N+](=O)[O-])s1,0%,?,?,-2,23%,6%[0.0914 µM]
COc1ccc(CNC(=O)CSc2nn3c(=O)c(C(C)(C)C)nnc3s2)cc1OC,-1%,3.5µM*,2%,0,9%,0%
Cc1cccc(NC(=S)NCC23C=CC(O2)C2C(=O)N(c4ccc(Cl)cc4)C(=O)C23)c1 (stereo not given),0%,-13%[10 µM],?,1,7.9µM*,-1%
COc1ccc(/C=C/C(=O)OCC(=O)Nc2cccc(C(C)=O)c2)cc1,0%,-8%[10 µM],0%,-2,-13%,-14%
CCN(Cc1ccccc1)S(=O)(=O)c1ccc(C(=O)Nc2nnc(C)o2)cc1,-6%,0.56µM*,0.56µM*,0,9%,-6%
Cc1onc(-c2ccccc2)c1C(=O)N/N=C/c1cc2c(cc1Cl)OCO2,0%,-8%,10%,5,4%,-4%
Nc1ccc(C(=O)N/N=C\c2cc(N=Nc3cccc4ccccc34)ccc2O)cc1,4%,1.6µM*,5.6µM*,1,1%,-3%
Cc1[nH][nH]c(=O)c1C(c1c(C)[nH][nH]c1=O)c1cn(Cc2ccc(Cl)c(Cl)c2)c2ccccc12,2%,-29%,?,-49*,?,56µM*
Cc1c(C(c2cc(O)ccc2O)c2c(C)n(C)n(-c3ccccc3)c2=O)c(=O)n(-c2ccccc2)n1C,.,.,.,.,71µM*,0%
O=C(Nc1cccc(C(F)(F)F)c1)C1CCN(S(=O)(=O)c2cccs2)CC1,.,.,.,.,2%,-10%
COc1ccc(CN(C)C(=S)Nc2ccc(Cl)cc2)cc1,0%,10µM*,?,-5,22%,-3%
CCOC(=O)Cc1csc(-n2sc3ccccc3c2=O)n1,4%,11µM*,?,3,43%,-3%
SMILES,GALK inhibitor,RORg inh,VP16 counter,Coupling enz,rTrxR1 inhibitor,TrxR1 substrate
O=C(N/N=C/c1ccc(O)c(O)c1)c1cc(-c2ccccc2)nc2ccccc12,-2%,.,.,-2,-6%,4%[57.1 µM]
CN(CC(=O)Nc1ccc(SC(F)F)cc1)C1CCCCC1,-1%,22%,0%,-2,21%[57.1 µM],2%
COc1ccccc1CNC(=O)Cc1cc(=O)[nH]c(=O)[nH]1,.,-12%,-4%,4,11%[57.1 µM],-4%[57.1 µM]
N#CC12CCCCC1CC1CCCCC1(C#N)N2N (stereo not given),-2%,?,?,0,5%[57.1 µM],7%[57.1 µM]
CCOc1cc(NC(=S)Nc2ccccc2)c(OCC)cc1NC(=O)c1ccccc1,-1%,1.8µM*,10µM*,-2,-8%,-10%
Cc1cc(C)cc(Oc2ccccc2/C=N\O)c1,-2%,?,11µM*,-2,18%[57.1 µM],-12%
O=C1N/C(=N\c2ccccn2)SC1Cc1ccccc1Cl (stereo not given),.,0.71µM*,1µM*,3,15%,-4%
O=C(Nc1nc2c(s1)CN(Cc1ccccc1)CC2)C1CCC1,0%,-5%,11%,-4,31%[57.1 µM],-11%[57.1 µM]
CCCCC1S/C(=N/N=C/c2ccco2)NC1=O (stereo not given),-1%,0.45µM*,2µM*,-1,-5%,-8%
Cn1c(SCC(=O)N2CCCC2)nc2ccccc21,1%,25%,0%,-2,3%,-2%[57.1 µM]
Cc1noc(C)c1NC(=O)Nc1ccc2c(c1)C(=O)N([C@H](C)CO)C[C@H](C)[C@@H](CN(C)S(C)(=O)=O)O2,.,.,.,.,7%[57.1 µM],8%[57.1 µM]
Cn1c(NC(=S)Nc2ccccc2)nc2ccccc21,1%,0.5µM*,1µM*,1,9%[57.1 µM],17%
O=C(COc1ccc(S(=O)(=O)N2CCOCC2)cc1)N1CCOCC1,.,.,.,.,-14%,-14%
CCOc1ccc(C(=O)NC(=S)Nc2ccccc2N2CCC(C)CC2)cc1[N+](=O)[O-],-1%,1µM*,3.2µM*,-7,7%,-4%
CC1CC(C)(C)NC(=S)N1CCCC(=O)N1CCN(c2ccccc2F)CC1 (stereo not given),-2%,14µM*,?,5,-16%[57.1 µM],11%[57.1 µM]
O=C(NC1CCN(C(=O)N2c3ccccc3Sc3ccccc32)CC1)c1ccccc1F,-7%,?,3.5µM*,0,7%[57.1 µM],4%[57.1 µM]
Cc1cccc(-n2c(CNC(=O)c3cccc([N+](=O)[O-])c3C)n[nH]c2=S)c1,2%,-36%,1%,1,-14%,0%
Cc1cc(Nc2cccc([N+](=O)[O-])c2)c2cccc(C)c2n1,2%,-19%,-3%,-1,14%,-6%
O=C(CSc1nc(-c2ccccc2)ns1)N1CCOCC1,0%,-25%,-14%[10 µM],3,8%,11%[57.1 µM]
Cc1cc2n(n1)SC(Nc1cc(Cl)ccc1Cl)N2 (stereo not given),-3%,0.5µM*,0.56µM*,3,7.1µM*,1%
CCC(=O)c1ccc(N2CCCCC2)c(F)c1,1%,18%,0%,1,12%,1%
Cc1ccc(Oc2ccc(NC(=O)C3=CC=CN4CCS(=O)(=O)N=C34)cc2)cc1,.,.,.,.,4%,2%

# Compound activity deposited in PubChem by National Center for Advancing Translational Sciences (NCATS).
